# Screening results deposited in PubChem BioAssay by several laboratories.
# phage Ecoli inh: E. coli growth loss with phage present. inhibition, % at 11.9 µM. hit rate 0.26% among 360,000. growth absorbance. AID 651602; in the data active = inhibition above about 11%
# Tat transport: blocks Tat-dependent protein export in E. coli. E. coli MC4100 TorA-mCherry Tat export, fluorescence. inhibition, % at 10 µM. hit rate 0.036% among 340,000;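 active = mean replicate inhibition at least 50% and at least half of replicates individually reaching 50%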;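 note: exported cargo escapes ClpAP degradation while cytoplasmic cargo is degraded and loses fluorescence; 0% = median of neutral control wells and 100% = median of NaSCN control wells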
# E coli growth-1: reduces bacterial viability in AddAB counter-screen; inhibition, % at 11.9 µM; hit rate 0.27% among 330,000; E. coli V3065 growth, OD600 absorbance, 18 h; AID 449728;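 active = inhibition above the campaign's mean inhibition across all tested compounds plus 3 SD, cut at about 9.9% in these data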;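 note: uninfected addAB+ strain grown without phage in ampicillin broth; 0% = DMSO wells and 100% = ciprofloxacin 0.95 µg/ml wells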
# AddAB inh: less growth of phage-infected E. coli with AddAB | E. coli expressing H. pylori AddAB, absorbance growth | inhibition, % at 11.9 µM | hit rate 0.29% among 330,000; in the data active = inhibition above about 12%;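 note: 0% = vehicle wells of infected cells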
# E coli growth-2: inhibitors of Escherichia coli growth; OD600, 23 h; stronger effect = lower value; OD600 absorbance (concentration not given with the values); hit rate 0.21% among 330,000;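 active = OD600 absorbance below the run mean of sample wells minus 3.6 SD, in any replicate, cut at about 0.56 in these data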
# AddAB confirm: growth loss of T4-infected E. coli expressing H. pylori AddAB, confirmed; shares compounds with AddAB inh; E. coli V3065 expressing H. pylori AddAB, T4 phage, OD; T4 phage with gene 2 nonsense mutations; inhibition, % at 11.9 µM; hit rate 64% among 880; AID 488942;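 active = mean inhibition above a set limit taken from the earlier primary screen, cut at about 13% in these data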;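 note: higher means less bacterial growth since AddAB block lets phage replicate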
# RecBCD counter: counter-screen: growth loss of RecBCD+ E. coli with mutant T4 phage; shares compounds with AddAB inh; E. coli V66 + mutant T4 phage, OD growth; inhibition, % at 11.9 µM; hit rate 73% among 880; AID 488955;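 active = mean inhibition above the mean of solvent-only control wells plus 3 SD, cut at about 4% in these data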;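 note: optical density read after an 18 h incubation at 37 °C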
# bact viab count: counter-screen: bacterial growth inhibition; shares compounds with AddAB inh; bacterial viability, absorbance (AddAB counterscreen); AID 488956; hit rate 35% among 880; inhibition, % at 11.9 µM; in the data active = inhibition above about 25%
# Numbers without * were called inactive; . = no result shown. Most compounds without a hit are left out; they make up all but 0.5% or so of the library.
SMILES,phage Ecoli inh,Tat transport,E coli growth-1,AddAB inh,E coli growth-2,AddAB confirm,RecBCD counter,bact viab count
COc1ccc(C2=CC(=O)CC(c3ccc(OC)cc3)C2)cc1 (stereo unspecified),2,0,10*,16*,.,-4,1,-2
Cc1ccc(/C=N/NC(=O)c2nnn(-c3nonc3N)c2CNc2ccccc2)cc1,2,-6,-1,3,.,.,.,.
Cc1ccc(-c2nc3ccccc3c(=O)n2O)cc1,-1,2,-2,-1,0.64,.,.,.
Cc1ccccc1CNC(=O)c1ccccc1C,1,-5,2,2,0.68,.,.,.
O=C(NC1CC1)C1=CC(C2CC2)CC(OCc2ccc(CO)cc2)O1 (stereo unspecified),.,.,.,.,0.68,.,.,.
O=[N+]([O-])c1cc2cccnc2c2ncccc12,5,.,7,8,0.59,.,.,.
N#CC(=Cc1ccc(N2CCOCC2)o1)C(=O)NCCc1ccccc1,.,.,.,.,0.71,.,.,.
OCC(O)C(O)C(OC1OC(CO)C(O)C(O)C1O)C(O)CO (stereo unspecified),.,.,.,.,0.66,.,.,.
NC(=NOS(=O)(=O)c1cccc([N+](=O)[O-])c1)c1ccncc1,.,.,.,.,0.66,.,.,.
CC(C)Cc1ccc(CN2CCCC(NC(=O)c3ccoc3)C2)cc1 (stereo unspecified),4,-4,13*,14*,0.61,10,5.4*,9
O=C(NC(=S)NNC(=O)c1ccccc1O)c1cccs1,9,3,6,13*,0.54,22*,20*,13
Cc1cc2ccccn2c1C(=O)c1ccc([N+](=O)[O-])o1,12*,12,20*,40*,0.69,95*,8.4*,40*
O=C(Cn1ccc(C(F)(F)F)n1)Nc1cccc(S(=O)(=O)N2CCCCC2)c1,5,-1,24*,35*,0.65,-5,-1,-2
COc1cccc(Cn2nnc(C(=O)NCc3ccc(F)cc3)c2N)c1,4,-4,9,21*,0.74,1,0,-4
Cc1cc2c(c(=O)o1)C(c1ccc([N+](=O)[O-])o1)C(C#N)=C(N)O2 (stereo unspecified),7,3,15*,19*,0.63,100*,8.3*,19
Fc1cccc(/C=N/Nc2nncc3ccccc23)c1,3,8,1,0,.,.,.,.
O=C(CC1CC=CCC(Cc2ccc(F)cc2)C(=O)OCC(c2ccccc2)NC1=O)NCCO (stereo unspecified),.,.,.,.,0.72,.,.,.
OCCN1CCN(CC(O)COc2ccc(C34CC5CC(CC(C5)C3)C4)cc2)CC1 (stereo unspecified),2,5,-2,-1,.,.,.,.
CC1CN(C(C)CO)C(=O)c2cc(NC(=O)Nc3ccccc3)ccc2OC1CN(C)S(C)(=O)=O (stereo unspecified),.,.,.,.,0.64,.,.,.
CSc1nc(N)nc2c1ncn2CC(=O)Nc1ccc(C)c(C)c1,9,15,12*,15*,0.63,13*,11*,7
Cn1nc([N+](=O)[O-])c(C(C#N)c2ccccn2)c(Cl)c1=O (stereo unspecified),6,3,9,13*,0.68,41*,6.1*,22
COc1ccc(-c2nnc3ccc(SCC(=O)N4CCCCC4)nn23)cc1OC,2,2,48*,97*,0.74,-2,-2,-4
Cc1ccc(S(=O)(=O)Nc2nccs2)cc1[N+](=O)[O-],3,-4,1,3,0.66,.,.,.
CCCOc1ccc(S(=O)(=O)n2cc(F)c(=O)[nH]c2=O)cc1,3,2,6,13*,0.69,11,1,5
O=C(NN=Cc1sc2ccccc2c1O)c1ccccc1,.,.,.,.,0.62,.,.,.
Cn1c([N+](=O)[O-])cnc1COC(N)=O,11,11,17*,26*,0.67,79*,5.2*,57*
CCOC1OC(C(N)=O)=CC(c2coc3ccccc3c2=O)C1CCCO (stereo unspecified),.,.,.,.,0.66,.,.,.
